RORg inh – qHTS for inhibitors of ROR gamma transcriptional activity; Nuclear receptor ROR-gamma (Mus musculus), P51450; hit rate 5.4% among 310,000; Drosophila S2 Gal4-RORgamma UAS-luciferase reporter, 20 h; Potency, µM (titrated, usually from 53.6 µM), for inactives: at the top dose activity change, negative = inhibition, actives largely listed as inhibitors; further: on the % scale 0 is the no-effect control and ±100 the full control effect; nearly all actives have a fitted effect of over 60% in size
Target sequence (P51450 whole entry, looked up, the tested form may be a part): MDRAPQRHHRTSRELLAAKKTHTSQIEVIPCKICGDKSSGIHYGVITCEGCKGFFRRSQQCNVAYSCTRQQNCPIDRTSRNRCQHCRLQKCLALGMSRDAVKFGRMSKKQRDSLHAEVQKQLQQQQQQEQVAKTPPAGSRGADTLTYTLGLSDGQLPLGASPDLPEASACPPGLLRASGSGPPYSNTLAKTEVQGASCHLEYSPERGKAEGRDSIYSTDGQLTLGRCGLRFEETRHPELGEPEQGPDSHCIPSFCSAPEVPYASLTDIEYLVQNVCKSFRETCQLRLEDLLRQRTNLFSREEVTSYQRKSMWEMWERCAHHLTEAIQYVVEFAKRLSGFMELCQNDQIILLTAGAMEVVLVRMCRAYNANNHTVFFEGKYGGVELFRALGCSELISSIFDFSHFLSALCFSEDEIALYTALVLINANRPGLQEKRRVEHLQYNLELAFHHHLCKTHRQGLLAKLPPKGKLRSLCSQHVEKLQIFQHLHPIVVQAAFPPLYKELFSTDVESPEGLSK
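Schneider cells (Drosophila), stable Gal4 DBD–ROR gamma + UAS-luc; 1 hr cmpd preincubation; Cu2+ induction 700 uM final; 20 hr ambient; luminescence.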
TGFb inhibitor – qHTS for Inhibitors of TGF-b. HepG2 CAGA-GFP TGF-b/SMAD3 reporter, GFP fluorescence, 18 h; TGF-beta stimulated, 500 pg/mL final. hit rate 1.2% among 410,000. Potency, µM (highest dose often 46.1 µM), inactives show top-dose activity, negative = inhibition, actives largely listed as inhibitors; further: on the % scale 0 is the no-effect control and ±100 the full control effect; nearly all actives have a fitted effect of over 65% in size
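Using HEPG2 CAGA-GFP reporter cells at 1000 cells/well, we pinned test compounds, stimulated with recombinant TGF-beta (500 pg/mL final) and measured total well GFP after 18 h.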
HepG2 viability – qHTS for Inhibitors of TGF-b: Cytotox Counterscreen; HepG2 CAGA-GFP viability, ATP luminescence, 18 h; Potency, µM (highest dose often 46.1 µM), for the others: top-dose activity change, negative = cytotoxicity, most hits filed as cytotoxic; hit rate 0.76% among 410,000; AID 588856, 2011
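HepG2 CAGA-GFP cells (1000/well, DMEM with 1% FBS) received compound, then TGF-beta at 500 pg/mL final, and were incubated 18 hours at 37 degrees C. Viability was read by CellTiter-Glo luminescence. Media-only wells were set as complete cell-killing and DMSO as no toxicity.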
VP16 counter – VP16 counterscreen qHTS for inhibitors of ROR gamma transcriptional activity. Drosophila S2 Gal4-VP16 UAS-luciferase, luminescence, 20 h. Potency, µM (highest dose often 53.6 µM), for inactives: top-dose activity, negative = inhibition, usual class: inhibitors. hit rate 3.5% among 310,000. AID 2546, 2010;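 further: Gal4-VP16 expression switched on by copper sulfate through the metallothionein promoter; on the % scale 0 is the no-effect control and ±100 the full control effect; nearly all actives have a fitted effect of over 50% in size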
ATXN2 expr inh – Primary qHTS for Inhibitors of ATXN expression; hit rate 0.72% among 360,000; Potency, µM (top dose mostly 57 µM), inactives show top-dose activity change, negative = inhibition, hits mostly inhibitors; HEK-293 ATXN2-luciferase reporter, luminescence, 24 h; further: on the % scale 0 is the no-effect control and ±100 the full control effect; nearly all actives have a fitted effect of over 55% in size
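ATXN2-luciferase reporter cells (luciferase flanked by upstream and downstream ATXN2 gene portions) were treated 24 h at 37 °C with compounds at up to 57 uM. SteadyGlo luminescence gave expression; GF-AFC fluorescence gave viability.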
S2 tox – Viability Counterscreen for Primary qHTS for Inhibitors of ATXN expression. Potency, µM (doses to about 56.7 µM), most hits filed as cytotoxic. AID 651635, 2014. hit rate 0.49% among 400,000. S2 cells (HEK-293 line with an ATXN2-luciferase reporter) viability, CellTiter-Fluor protease fluorescence, 24 h; further: nearly all actives have a fitted effect of over 40% in size
The depositor's hits bear a star; i = inactive; u = inconclusive; x = no result shown; ! = a repeat was not active; [ ] = dose if it differs, or a comment. Shown are actives, neighbours in structure and some others; about 6.1% of the full set was active somewhere. The call rests on the fitted dose curve; in most records, active means well fitted curve in the direction sought with a large enough effect; inconclusive means small, poorly fitted or top-dose-only effect, or another doubt; inactive means no such curve, though single readings can be large; an effect the other way counts as inactive or inconclusive. Potency means the concentration at half of the fitted maximal effect.

SMILES	RORg inh	TGFb inhibitor	HepG2 viability	VP16 counter	ATXN2 expr inh	S2 tox
COc1ccc(CC(N)c2csc(NC(=O)Nc3cc(OC)ccc3OC)n2)cc1 (stereo not given)	x	u	-63%	x	u	u
CCNC(=S)N/N=C/c1cc(C)n(-c2ccc(Cl)cc2)c1C	1.4µM*	-8%	6%	5µM*	29%	u
Cc1cc(=O)[nH]c(-n2nc(C)c(Oc3ccccc3O)c2C)n1	4.5µM*	3%	-17%	11µM*	-6%	i
C[C@H](C[C@H](O)[C@H]1OC1(C)C)C1=C2C[C@H](O)C3[C@@]4(C)CCC(=O)C(C)(C)C4CC[C@]3(C)[C@@]2(C)CC1 (stereo not given in full)	x	u	16µM*	x	u	25µM*
NC(=O)C1CCN(c2nc(-c3cccc(Cl)c3)cs2)CC1	x	u	6.3µM*	x	4%	i
CN1CCN(NC(=S)NC2CCCC2)CC1	0%	0%	3%	-15%	8%	i
O=C(Cn1ncc(Cl)c(Cl)c1=O)c1ccc2c(c1)OCCO2	x	-19%	-82%	x	u	x
CCCCCCCC/C=C\CCCCCCCC(=O)OC[C@@H](O)COP(=O)(O)O	4%	x	x	-4%	x	x
CN(C)CCNc1nc2sc3c(c2c(=O)n1-c1ccc(F)cc1)CCCCC3	4%	u	-23%	-2%	-1%	i
O=C(CCS(=O)(=O)c1nc(-c2ccc3c(c2)OCO3)cc(C(F)(F)F)n1)Nc1ccccc1F	x	u	-66%	x	x	x
CCOc1cc(C(=O)NCc2ccc3c(c2)CCN3C(=O)c2ccc(F)cc2)cc(OCC)c1OCC	x	0%	-25%	x	x	x
COC(=O)c1ccccc1NC(=O)CCC(=O)N1CC(C)Sc2ccccc21 (stereo not given)	x	u	-16%	x	x	x
O=C(NC(=S)NCCC1=CCCCC1)c1ccccc1Br	3.5µM*	u	-17%	3.2µM*	63%	i
Nc1c(-c2ccccn2)cnn1-c1nc(-c2ccc(F)cc2)cs1	5µM*	20%	9%	-14%	2%	i
O=C(c1ccc2c3c(cccc13)CC2)C1CCCN(Cc2cccnc2)C1 (stereo not given)	2%	-4%	-20%	10%	u	u
CC(C)CC(=O)NNC(=S)NCc1ccco1	u	-12%	-11%	-6%	-12%	i
CC1(Cc2ccccc2Cl)C(=O)Nc2cc(-c3ccccc3Cl)ccc21 (stereo not given)	x	u	18µM*	x	-22%	x
O=C(c1cc(-c2ccc(Cl)cc2Cl)on1)N1CCOCC1	10µM*	-4%	-29%	u	u	i
O=C(N/N=C/c1cc(Br)ccc1O)C(=O)Nc1ccccc1OC(F)(F)C(F)F	0.79µM*	u	-35%	2.8µM*	3.2µM*	i
COc1ccc(CNC(=O)CCc2c(C)nn(-c3ccc(N4CCOCC4)nn3)c2C)cc1	x	12%	-2%	x	4%	i
Fc1cc(NC(=S)NCc2ccc(CNC(=S)Nc3ccc(Cl)c(F)c3)cc2)ccc1Cl	-33%	u	2.8µM*	-10%	x	u
C[C@@H]1CN2[C@H](c3ccc(Br)cc3)[C@H](C)CC[C@H]2C(=O)O1	-2%[10 µM]	x	x	2%[10 µM]	x	x
Cc1cccc(-c2nc(SCC(=O)NCc3ccco3)c3c(=O)n(C)c(=O)n(C)c3n2)c1	x	1%	-1%	x	3%	i
COc1ccc(-c2cc(C(F)(F)F)nc(S(=O)(=O)CCCC(=O)Nc3cc(C)on3)n2)cc1OC	3.5µM*	u	-109%	u	u	u
O=C(N/N=C\c1cn(-c2ccccc2)nc1-c1ccccc1)c1ccc(Br)o1	1.4µM*	u	-37%	4µM*	-16%	u
SMILES	RORg inh	TGFb inhibitor	HepG2 viability	VP16 counter	ATXN2 expr inh	S2 tox
Cc1nc(-n2nc(C)c(Cc3ccc(Cl)cc3)c2C)sc1C(=O)N1CCC(C)CC1	x	0%	-4%	x	x	x
CC(SC(C)C(=O)NN=Cc1c[nH]c2ccccc12)C(=O)NN=Cc1c[nH]c2ccccc12 (stereo not given)	x	10%	11%	x	5%	i
CC(=O)c1ccc(OCC(=O)N2CCCCC2)cc1	x	x	x	x	46%	i
O=C(Nc1ncc(Cc2ccccc2)s1)C1CCCO1 (stereo not given)	u	-7%	3%	u	23%	i
CCOC(=O)c1cn(Cc2ccc(C)cc2)nn1	10%	-4%	-18%	-4%	12%	i
CCn1c(CC(C)C)n[nH]c1=S	u	11%	5%	-1%	-1%	i
COc1cc(OC)cc(-c2nc3ccccc3c(=O)n2OC(=O)c2ccc(Br)cc2)c1	10µM*	-1%	-27%	11µM*	-46%	i
Cc1ccc(CN2CCC(CNC(=O)c3cc4ccc5cccnc5c4[nH]3)CC2)cc1	x	u	13µM*	x	x	x
O=S(=O)(Nc1cccc(CCc2ccccn2)c1)c1cc(Cl)ccc1Cl	5%	7%	1%	-1%	-1%	i
CSc1ccccc1NC(=O)CCS(=O)(=O)c1nc(-c2ccc3c(c2)OCO3)cc(C(F)(F)F)n1	x	16µM*	-83%	x	x	x
CN(C)c1nc(NCc2ccccc2)nc(N/N=C/c2ccc(Cl)cc2Cl)n1	2.2µM*	23%	-7%	-13%	73%	x
COc1ccc(NC(=O)C(NS(=O)(=O)c2cccc3nsnc23)c2ccccc2)cc1 (stereo not given)	x	-11%	-1%	x	7%	i
O=[N+]([O-])c1ccc(-[n+]2ccc3ccccc3c2)c([N+](=O)[O-])c1	x	5µM*	13µM*	x	u	11µM*
CCc1nnc2c3ccccc3nc(Nc3ccccc3OC)n12	x	4%	-4%	x	-7%	i
O=C1NC(c2ccccc2)(c2ccccc2)C(=O)N1COP(=O)(O)O	x	x	x	x	8%	i
O=C(N/N=C/C1CC2C=CC1C2)c1ccccc1O (stereo not given)	4.5µM*	-14%	-37%	u	x	i
CCNC(=S)N1N=C2c3ccccc3CCC2C1c1ccc(F)cc1 (stereo not given)	8.9µM*	u	6%	u	-13%	i
COC(=O)[C@H](Cc1ccccc1)NC(=O)N1CCCCCC1	9%	1%	-2%	-6%	17%	i
O=C(Nc1ccc2c(c1)OCCO2)C1CC(c2ccccc2Cl)=NO1 (stereo not given)	-27%	0%	1%	13%	13%	i
